AT treatment: potential ataxia-telangiectasia treatments restoring KAP-1 phosphorylation. 320,000 tested, 0.19% active. F2112 A-T fibroblasts, KAP-1 phosphorylation AlphaLISA; neocarzinostatin DNA damage 30 min before lysis. Potency, µM (titrated, usually from 57.5 µM), hits mostly activators; further: nearly all actives have a fitted effect of over 45% in size
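ATM-like activity read as KAP-1 phosphorylation via AlphaLISA donor/acceptor antibody pairs after lysis and 6 hr at 25C. Cells were ATM-null patient fibroblasts (F2112, hTERT), dosed 60 min, then exposed to the DSB inducer NCS for 30 min.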
KCNH2 3.1 inh: inhibitors of human KCNH2 3.1 potassium channel isoform; U2OS KCNH2 3.1, thallium flux FluxOr; stronger effect = lower value; activity change, % (tested at about 1.8 µM); 340,000 tested, 0.95% active; AID 720553;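 active means maximum activity change below -70%; inconclusive means maximum activity change from -70% to -50%; inactive means maximum activity change above -50%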;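 further: thallium influx rate constant from kinetic fluorescence after stimulation buffer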
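Kinetic fluorescence (2 min after stimulation buffer) measures Tl+ influx through KCNH2 3.1 expressed by viral transduction in U2OS cells; the rate constant is normalized against DMSO controls serving as positive and negative references.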
ALOX12 inh: blocks human arachidonate 12S-lipoxygenase; Potency, µM (top dose mostly 108 µM), most hits filed as inhibitors; 580,000 tested, 1.1% active; purified 12hLO, xylenol orange hydroperoxide absorbance
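Purified human 12hLO (150 nM final) in 25 mM Hepes, 0.01% Triton X-100, pH 7.0 was preincubated 15 min at room temperature with compound. Then 40 uM arachidonic acid was added, 30 min. Hydroperoxide was read by Fe-XO absorbance ratio 573/405 nm.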
KCNH2 WT inh: KCNH2 (human, wildtype) channel inhibition | U2OS, BacMam KCNH2, thallium flux FluxOr; stronger effect = lower value | activity change, % at 1.84 µM | 340,000 tested, 0.37% active | AID 720551;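 active means maximum activity change below -70%; inconclusive means maximum activity change between -70% and -50%; inactive means maximum activity change above -50%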
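U2OS cells transduced with wild-type KCNH2 virus are loaded with FluxOr dye for 45 min, and thallium flux is measured in kinetic reads before and after stimulation buffer. Rate constants are normalized to DMSO controls.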
Hits are given with their value; i = inactive; ? = inconclusive; nt = not tested or not shown; [ ] = another dose, or the depositor's remark. This is a sample that favours compounds with a hit; in the whole collection about 1.8% have one here. Unless noted, the call rests on the fitted dose curve; in most records, active means well fitted curve in the direction sought with a large enough effect; inconclusive means small, poorly fitted or top-dose-only effect, or another doubt; inactive means no such curve, though single readings can be large; an effect the other way counts as inactive or inconclusive.

SMILES | AT treatment | KCNH2 3.1 inh | ALOX12 inh | KCNH2 WT inh
Cc1noc(C)c1-c1cc(-c2cccc(N3CCOCC3)c2)cn2cncc12 | nt | nt | i | nt
Cc1cc(=O)[nH]c(SCC(=O)c2ccc(O)c(O)c2)n1 | i | i | 4.5µM | i
CCC(=O)N1CCC(n2c(C)cnc2-c2ccccc2)CC1 | nt | nt | i | nt
O=C(Nc1ccccc1N1CCCC1)c1ccccc1F | i | i | i | i
O=C(Cc1ccc([N+](=O)[O-])cc1)N1CCN(c2ccc([N+](=O)[O-])cc2)CC1 | i | -90.6 | ? | ?
CCN1CCCC1CNS(=O)(=O)c1ccc(Br)cc1 (centres undefined) | 2.8µM | i | ? | i
NC(=S)NNc1ccc(Cl)c(Cl)c1 | i | i | 15.8µM | i
COc1cc(/C=N/NC(=O)c2cccnc2)ccc1OCC(=O)Nc1ccccc1Cl | i | -97 | i | i
CCCOc1cccc(C2C(C(=O)c3ccco3)=C(O)C(=O)N2c2nnc(C)s2)c1 (centres undefined) | i | i | 7.9µM | i
CN1CCN(C(c2ccc(Br)cc2)c2cc(Cl)c3cccnc3c2O)CC1 (centres undefined) | i | i | 10µM | i
COc1cc(/C=N/NC(N)=O)ccc1OC(=O)c1ccc(C)cc1 | i | nt | nt | nt
O=C(COC(=O)c1ccc(Cl)nc1)c1ccc2c(c1)OCCO2 | i | i | i | -106.5
Nc1c(-c2cccc(Cl)c2)cnn1-c1ccccc1 | i | -87.6 | nt | i
Clc1ccc2nnc(Cl)n2n1 | i | -183 | i | -220
O=S(=O)(c1ccc2ccccc2c1)N(Cc1ccco1)Cc1cccs1 | nt | nt | 50µM | nt
Cc1nn(CCC(=O)NCc2cccnc2)c(=O)c2nn(-c3ccccc3)c(C)c12 | nt | nt | i | nt
CCc1nc(CNCc2cccc(NC(=O)c3ccc(F)cc3)c2)cs1 | nt | nt | i | nt
CC(=O)c1cccc(NC(=O)N2CCCC2C(=O)NC2CCCC2)c1 (centres undefined) | i | i | i | i
CN(C)S(=O)(=O)Nc1cccc(Br)c1 | i | i | i | -126
CCNC(=O)c1cc(-c2ccc(OC)cc2OC)nc2ccccc12 | nt | nt | 8.9µM | nt
Cc1cnc(CN2CCc3c([nH]c4ccccc34)C2C2CCCCC2)[nH]1 (centres undefined) | i | -72 | i | i
COc1cccc(-c2ocnc2C(=O)NCc2cc(OC)ccc2OC)c1 | nt | nt | i | nt
O=C(c1ccc(NS(=O)(=O)c2ccc3[nH]c(=O)[nH]c3c2)cc1)N1CCN(c2ccccc2O)CC1 | i | -80 | i | i
CCOC(=O)c1cnc(-n2nc(C)cc2C)nc1NCCc1ccccc1 | i | i | 45µM | i
COc1ccc(S(=O)(=O)NCC(=O)N(CC(=O)NCC2CCCO2)Cc2ccccc2)cc1 (centres undefined) | i | i | i | i
SMILES | AT treatment | KCNH2 3.1 inh | ALOX12 inh | KCNH2 WT inh
Cc1nc(NC2CCCC2)sc1C(=O)NCCC(C)C | nt | nt | 20µM | nt
C#CCOCCOCCOCCNc1nc(N2CCN(C(=O)Cn3cc(CC(C)O)nn3)CC2)nc(N2CCN(C(=O)[C@H](C)n3cc(CCCN=C(N)N)nn3)CC2)n1 (some centres undefined) | i | -146.8 | nt | i
N#Cc1c(-c2ccncc2)c2c([nH]c1=S)CCCC2 | i | i | 20µM | i
Cc1cc(C)c2c(CC(=O)O)c(C)[nH]c2c1 | i | i | 50µM | i
O=C(O)C(Cc1ccccc1)N1C(=O)/C(=C/c2cccnc2)SC1=S (centres undefined) | i | i | ? | i
CC(c1cc2ccccc2o1)N(C)Cc1nc(-c2ccc(C(F)(F)F)cc2)no1 (centres undefined) | nt | nt | i | nt
C[C@H](CO)N1C[C@H](C)[C@@H](CN(C)S(=O)(=O)c2ccccc2)Oc2ccc(NC(=O)Nc3ccccc3)cc2C1=O | i | i | ? | i
S=c1[nH]nc(-c2ccncc2)n1/N=C/C=C/c1ccco1 | i | i | ? | i
Cc1cc(S(=O)(=O)c2ccc(Cl)cc2)nc(S(=O)(=O)c2ccc(Cl)cc2)c1C#N | nt | -73 | ? | i
O=C(Cc1ccc(Cl)cc1)NC1CCCCCC1 | i | i | i | i
CC(=O)Nc1ccc(Sc2ncccc2C(=O)Nc2ccc(OC(F)(F)F)cc2)cn1 | i | -86 | i | i
COC/C=C/C1=CC2=CC(=O)C(C)(OC(=O)c3cnc4ccccc4n3)C(=O)C2=CN1C(CO)CO (centres undefined) | i | i | 7.08µM | i
O=C(Nc1nc(-c2ccccc2)cs1)c1ccc(N2CCOCC2)c([N+](=O)[O-])c1 | i | i | nt | i
COc1ccc(NC(=O)Nc2cccs2)cc1Cl | i | i | 39.8µM | i
O=C(Cc1csc(-c2ccccc2)n1)Nc1ccnn1Cc1cccc(Cl)c1 | nt | nt | i | nt
COc1ccc(/C=C/C(=O)Nc2ccc(OC)cc2[N+](=O)[O-])cc1 | i | -85.2 | i | i
COc1ccc(OCC(O)CN2CCN(c3ccc(OC)cc3)CC2)cc1 (centres undefined) | i | i | ? | i
CCOC(=O)C1(CCc2ccccc2)CCN(Cc2ccc(O)cc2)CC1 | i[11.5 µM] | -116.0 | i | -113.0
O=[N+]([O-])c1ccc(N2CCN(C(=S)NC3CCCCC3)CC2)cc1 | i | -72.0 | ? | i
NC(=O)[C@@H]1CC2(CC(c3cccc(NC(=O)CC(c4ccccc4)c4ccccc4)c3)=NO2)CN1C(=O)COc1ccc(Cl)cc1 (some centres undefined) | 35µM | i | i | i
O=c1oc2ccccc2c(NC2CCCCC2)c1NS(=O)(=O)c1ccc(Br)s1 | nt | nt | i | nt
FC(F)(F)c1ccccc1-c1cc(NCc2cccnc2)ncn1 | nt | nt | 45µM | nt
CC(C)NC(=O)C1CCN(C2CCN(Cc3nc4ccccc4s3)CC2)CC1 | i | -118 | i | i
COc1cccc(NC(=O)C(Nc2ccccc2)c2ccccc2F)c1 (centres undefined) | nt | nt | i | nt
C=CCN(Cc1cccs1)C(=O)COC | nt | nt | i | nt
SMILES | AT treatment | KCNH2 3.1 inh | ALOX12 inh | KCNH2 WT inh
CCOC(CN=c1nc(N(C)C)ss1)OCC | nt | i | 18µM | i
O=C(Cc1ccc(Cl)cc1)N1CCN(c2ccc(F)cc2)CC1 | i | i | i | i
Cc1cccc(N2CCN(C(=O)c3ccc(NS(=O)(=O)c4ccc5[nH]c(=O)[nH]c5c4)cc3)CC2)c1C | i | i | i | i
Cc1ccccc1S(=O)(=O)N1CCCCCCNC(=O)[C@@H]2CCC[C@@H]21 | nt | nt | i | nt
CCN1C(=O)N[C@@H](c2ccc(Br)cc2)C(C(C)=O)=C1C | nt | i | i | i
COCCCNC(=O)/C(C#N)=C/c1c(C)[nH]c2ccccc12 | nt | nt | 40µM | nt
O=c1c(Cc2c(F)cccc2Cl)c(O)ccn1CCc1ccccn1 | i | -92.4 | i | i
CCCCc1ncc(CN2CCC(n3nccc3NC(=O)c3ccccc3OC)CC2)[nH]1 | i | -79 | i | i
O=C(c1cc2ccccc2oc1=O)N(Cc1cccs1)C1CCS(=O)(=O)C1 (centres undefined) | i | -162.8 | i | -174.2
NC(=O)[C@@H](Cc1ccccc1)NC(=O)[C@@H]1C[C@@H](NS(=O)(=O)c2cccs2)CCN1C(=O)COCC(=O)O | nt | nt | i | nt
CS(=O)(=O)N1CCN(c2ccccc2NC(=O)Cc2ccccc2)CC1 | i | i | i | i
S=C(NCc1ccc(Cl)cc1Cl)NC1CCCCC1 | i | i | 40µM | i
Cc1cc2cc(NS(=O)(=O)c3ccc(C)c(C)c3)ccc2[nH]1 | nt | nt | 35.5µM | nt
